From PubChem BioAssay (NCI)
Where “and” joins values, the source holds several entries; their conditions need not be identical. Equal values may be shown once. About 79,000 compounds went through this panel and 15% of them were active in at least one assay; those are over-represented in the sample as a whole. Some structures have more than one record in an assay (separate samples or runs), and their calls can disagree. Calls of active or inactive are those of the source. Cut-off read from the data, not from the text of the source: active = growth inhibition above about 70%; inactive = the rest.

experiment: NCI Yeast Anticancer Drug Screen. Data for the bub3 strain (AID 167); conditions: S. cerevisiae bub3 mutant strain, at 50.0 µM, stronger effect = higher value
Procedure, shortened: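 Mutant yeast screening strain plus compound; vehicle-treated cultures serve as the 0% inhibition reference.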

Row | SMILES | growth inhibition
1 | NCC1CCC(CN)CC1 (stereo unspecified) | -28.9% (inactive) and -25.8% (inactive)
2 | CCCCCC(Br)C(Br)CC(Br)C(Br)CCCCCCCC(=O)c1ccc2ccccc2c1O (stereo unspecified) | -18.3% (inactive) and 5.9% (inactive)
3 | O=c1[nH]c(SCc2ccccc2[N+](=O)[O-])nc2nc[nH]c12 | -10.8% (inactive) and -30% (inactive)
4 | OC1CCN2Cc3ccccc3N=C12 (stereo unspecified) | -3.05% (inactive) and 13.4% (inactive)
5 | C=CC/C(=N\OS(=O)(=O)O)SC1OC(CO)C(O)C(O)C1O (stereo unspecified) | -14% (inactive) and -30.2% (inactive)
6 | CCc1ccc(N)cc1 | -16.5% (inactive) and -11.1% (inactive)
7 | CC(O)(c1cccc(Cl)c1)C(c1ccccc1)c1ccccn1 (stereo unspecified) | 46.8% (inactive) and 97.4% (active)
8 | C1=C(c2cccc3ccccc23)CCCC1 | 2.65% (inactive) and 11.7% (inactive)
9 | Cn1c(=O)c(Br)cn(C2OC(CO)C3OC32)c1=O (stereo unspecified) | 25.4% (inactive) and -4.1% (inactive)
10 | NC1CCCCCCC1 | 9.85% (inactive) and 3.6% (inactive)
11 | O=C(NS(=O)(=O)c1ccccc1)OCc1ccccc1 | 16.7% (inactive) and 24.8% (inactive)
12 | CCCCOc1ccc2nc3cc(Cl)ccc3c(Cl)c2n1 | -12.2% (inactive) and 8.6% (inactive)
13 | N/N=C(/C(=O)c1ccccc1)c1ccccc1 | -3.1% (inactive) and -1.85% (inactive)
14 | CC(=O)OC(COC(=O)c1ccccc1)C(OC(C)=O)C(OC(C)=O)C(COC(=O)c1ccccc1)OC(C)=O (stereo unspecified) | -3.3% (inactive) and -2.7% (inactive)
15 | CCOC(=O)CNC(=O)c1ccccc1 | -2.35% (inactive) and 27.1% (inactive)
16 | CCCCN(CCCC)CCCN | 6.5% (inactive) and -3.15% (inactive)

experiment: NCI Yeast Anticancer Drug Screen. Data for the mlh1 rad18 strain (AID 175); conditions: S. cerevisiae mlh1 rad18 strain growth inhibition; at 50.0 µM; stronger effect = higher value
Procedure, shortened: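 Steps: expose repair-defective yeast to compound; measure growth; express inhibition against vehicle-treated controls.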

Row | SMILES | growth inhibition
17 | CC(=O)OCC(OC(C)=O)C(OC(C)=O)C(OC(C)=O)C(C=NN(C(C)=O)S(=O)(=O)c1ccc(/C=C2\NC(=O)N(C)C2=O)cc1)OC(C)=O (stereo unspecified) | 22.8% (inactive) and 12.1% (inactive)
18 | O=C(O)C1C2OC(C(Br)C2Br)C1C(=O)O (stereo unspecified) | 13.9% (inactive) and -0.15% (inactive)
19 | COc1cc2c(c(OC)c1OC)-c1ccc(OC)c(=O)cc1C([N+](C)(C)C)CC2 (stereo unspecified) | 25.5% (inactive) and 7.4% (inactive)
20 | Cc1ccc2ccccc2[n+]1C | -5.4% (inactive) and -20.4% (inactive)
21 | COc1ccc(C(O)C(NCCO)c2ccc(OC)cc2)cc1 (stereo unspecified) | 15.7% (inactive) and -28.1% (inactive)
22 | C/C=C(\C)c1cc(=O)c2c(C)cc3c(c2o1)C(=O)c1c(O)c(C2CC(C)(N(C)C)C(O)C(C)O2)cc(C2CC(N(C)C)C(O)C(C)O2)c1C3=O (stereo unspecified) | -5.8% (inactive) and 10.2% (inactive)
23 | CCOC(=O)c1ccc(N=[N+]([O-])c2ccc(C(=O)OCC)cc2)cc1 | -13.4% (inactive) and 19.8% (inactive)
24 | C[N+](C)(C)CCOC(=O)c1ccccc1CBr | 3.95% (inactive) and 64.9% (inactive)
25 | CC(=O)OCC1OC(n2cnc3c(N)ncnc32)C(OC(C)=O)C1OC(C)=O (stereo unspecified) | 18.1% (inactive) and -0.25% (inactive)
26 | CC(=O)/C=C/C1=C(C)CCCC1(C)C | 11.8% (inactive) and -2.2% (inactive)
27 | COc1ccc2c(=O)c(C)c(-c3ccccc3)oc2c1CN(C)C | 2% (inactive) and -28.3% (inactive)
28 | Oc1ccccc1-c1nc2ccccc2o1 | 3.6% (inactive) and 0.9% (inactive)
29 | Cc1cn(C2CC(CCCO)C(CO)O2)c(=O)[nH]c1=O (stereo unspecified) | 5.35% (inactive) and 0.6% (inactive)
30 | N#CC1OC1c1cccc[n+]1[O-] (stereo unspecified) | -3.15% (inactive) and 8.5% (inactive)
31 | O=C(CCCCCCCCC(=O)NCC1(c2ccccc2)CCN(Cc2ccccc2)CC1)NCC1(c2ccccc2)CCN(Cc2ccccc2)CC1 | -0.55% (inactive) and 26.4% (inactive)
32 | CCCCc1ccc(OC2OC(COC(C)=O)C(OC(C)=O)C(OC(C)=O)C2OC(C)=O)cc1 (stereo unspecified) | -35.5% (inactive) and -0.5% (inactive)
33 | S=c1nc[nH]c2ccccc12 | 5% (inactive) and 5.65% (inactive)
34 | OC1COCOC1C1OCOCC1O (stereo unspecified) | -5.6% (inactive) and -0.85% (inactive)
35 | OCC(O)C(O)C(O)C(O)[C@@H](O)c1nc2ccccc2[nH]1 (stereo partly specified) | -3.8% (inactive) and 12.2% (inactive)
36 | CC(CC(=O)O)C(C(=O)O)C(=O)O (stereo unspecified) | -18.3% (inactive) and -7.75% (inactive)

Row | SMILES | growth inhibition
37 | C/C(=N\NS(C)(=O)=O)C(C)(C)C | -13% (inactive) and 17.8% (inactive)
38 | COc1cc2c(cc1OC)C(=O)C1COC(=O)C1C2 (stereo unspecified) | 0.55% (inactive) and 12.2% (inactive)
39 | Nc1cc(S(=O)(=O)O)ccc1Cl | 3.95% (inactive) and -13.1% (inactive)
40 | COc1ccc(COC(=O)NCC(=O)NC(C)C(=O)NC(Cc2ccccc2)C(=O)OCc2ccccc2)cc1 (stereo unspecified) | 4.25% (inactive) and 6.25% (inactive)
41 | NCC1CCC(CN)CC1 (stereo unspecified) | -19.9% (inactive) and -7.3% (inactive)
42 | CCCCCC(Br)C(Br)CC(Br)C(Br)CCCCCCCC(=O)c1ccc2ccccc2c1O (stereo unspecified) | -3.1% (inactive) and 7.15% (inactive)
43 | O=c1[nH]c(SCc2ccccc2[N+](=O)[O-])nc2nc[nH]c12 | -1.9% (inactive) and -8.05% (inactive)
44 | OC1CCN2Cc3ccccc3N=C12 (stereo unspecified) | -2% (inactive) and -16.8% (inactive)
45 | C=CC/C(=N\OS(=O)(=O)O)SC1OC(CO)C(O)C(O)C1O (stereo unspecified) | -14.9% (inactive) and -10.7% (inactive)
46 | CCc1ccc(N)cc1 | -16.7% (inactive) and 4.35% (inactive)
47 | CC(O)(c1cccc(Cl)c1)C(c1ccccc1)c1ccccn1 (stereo unspecified) | 79.7% (active) and 97% (active)
48 | C1=C(c2cccc3ccccc23)CCCC1 | 6.9% (inactive) and -9.2% (inactive)
49 | Cn1c(=O)c(Br)cn(C2OC(CO)C3OC32)c1=O (stereo unspecified) | 4.15% (inactive) and -0.65% (inactive)
50 | NC1CCCCCCC1 | 0.55% (inactive) and 2.7% (inactive)
51 | O=C(NS(=O)(=O)c1ccccc1)OCc1ccccc1 | -6.1% (inactive) and 6.1% (inactive)
52 | CCCCOc1ccc2nc3cc(Cl)ccc3c(Cl)c2n1 | 25.8% (inactive) and 3.55% (inactive)
53 | N/N=C(/C(=O)c1ccccc1)c1ccccc1 | 10.2% (inactive) and 7.9% (inactive)
54 | CC(=O)OC(COC(=O)c1ccccc1)C(OC(C)=O)C(OC(C)=O)C(COC(=O)c1ccccc1)OC(C)=O (stereo unspecified) | 5.45% (inactive) and 17% (inactive)
55 | CCOC(=O)CNC(=O)c1ccccc1 | -1% (inactive) and -4.65% (inactive)
56 | CCCCN(CCCC)CCCN | -9% (inactive) and 11.7% (inactive)
